Bioassay records deposited in PubChem BioAssay by National Center for Advancing Translational Sciences (NCATS).
Rango complex inh – Rango-importin beta binding inhibition; Rango CFP/YFP FRET sensor + importin beta, 45 min; hit rate 0.031% among 340,000; Potency, µM (series often up to 92.2 µM); AID 540263; Q14974; calls by dose curve; note: nearly all actives have a fitted effect of over 15% in size
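Inhibition scored from the CFP 486 nm/YFP 530 nm FRET ratio 45 min after adding 0.125 microM importin beta to 50 nM Rango biosensor preincubated 5 min with compound (room temperature, PBS with DTT, Tween-20, BSA). No-importin wells as positive control.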
Rango release inh – prevents RanGTP from dissociating the Rango-importin beta complex. O95149+P62826. Biochemical FRET Rango-importin beta, RanGTP-induced dissociation. Potency, µM (titrated, usually from 46.1 µM). hit rate 0.071% among 340,000. AID 540253; calls by dose curve; note: nearly all actives have a fitted effect of over 45% in size
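Rango (0.1 uM)–importin beta (0.25 uM) complex; RanGTP-RCC1 trigger; 45 min RT; CFP/YFP FRET read.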
A549 tox – A549 cytotoxicity, counter-screen for Nrf2 inhibitors | hit rate 0.16% among 390,000 | A549 ARE-Fluc cells, CellTiter-Fluor viability, 18-24 h | Potency, µM (highest dose often 46 µM), actives largely listed as inhibitors
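A549 ARE-Fluc cells in 5% FBS OPTI-MEM, 5000 cells/well, rested 2 h then exposed to compounds in concentration-response for 18-24 h at 37 °C. Viability by CellTiter-Fluor fluorescence (Ex 405/Em 525) after 30 min; luciferase luminescence (BugLite, 15 min, RT) read afterwards.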
Nrf2 ARE act – activates Nrf2 signaling. AREc32 ARE-luciferase reporter (MCF7-derived line), luminescence, 24 h. Potency, µM (titrated, usually from 46.1 µM), usual class: activators. hit rate 0.31% among 410,000. AID 624171; note: nearly all actives have a fitted effect of over 65% in size
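Cells of the AREc32 ARE-luciferase line are plated in OPTI-MEM containing 5% FBS and left overnight at 37 deg C. Compounds are pinned in, incubation continues 24 hr, and firefly luciferase signal is then measured.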
Nrf2 block – inhibitors of Nrf2 signaling. Potency, µM (top dose mostly 46 µM), actives largely listed as inhibitors. hit rate 2.1% among 360,000. A549 ARE-Fluc reporter, luciferase luminescence, 18-24 h; note: nearly all actives have a fitted effect of over 60% in size
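Quantitative HTS in A549 cells stably bearing an antioxidant response element-firefly luciferase construct. Inhibition of Nrf2-driven transcription was scored by luminescence after 18-24 h of compound exposure at 37 °C.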
Numbers stand for hits; n = inactive; u = inconclusive; x = not tested or not shown; [ ] = remark or other dose. Most compounds without a hit are left out; they make up all but 2.3% or so of the library. Unless noted, calls come from the whole dose curve; as a rule, active = well fitted curve in the direction sought with a large enough effect; inconclusive = small, poorly fitted or top-dose-only effect, or another doubt; inactive = no such curve, though single readings can be large; an effect the other way counts as inactive or inconclusive.

SMILES | Rango complex inh | Rango release inh | A549 tox | Nrf2 ARE act | Nrf2 block
CCCCC(=O)Nc1c(C(=O)N2CCN(c3ccccc3F)CC2)oc2ccccc12 | x | x | n | n | u
CC(C)C[C@H]1CN([C@@H](CC(C)C)CN2CCCC2CN2C(=S)NC[C@@H]2Cc2ccc(O)cc2)C(=S)N1CC1CCCCCC1 (stereo partly specified) | n | n | n | n | u
COC(=O)C1CN(C#N)N(c2ccc(Cl)cc2)C12c1ccccc1-c1ccccc12 (stereo unspecified) | n | n | u | n | 18µM
CC(C)(C)c1ccc(CSc2cnn(C(C)(C)C)c(=O)c2Cl)cc1 | n | n | n | n | 0.15µM
CC(C)Cn1c(-c2cccc(S(=O)(=O)N3CCOCC3)c2)n[nH]c1=S | n | n | n | n | n
Cn1c(=O)oc2cc(NC(=O)CCl)ccc21 | n | n | n | 7.9µM | u
CN1CCN(c2ccc([N+](=O)[O-])c(N/N=C3\CN4CCC3CC4)c2)CC1 | n | n | 21µM | n | n
CC(C)Cn1c(O)c(N=NC(=O)c2cccc(S(=O)(=O)N3CCCCC3)c2)c2ccccc21 | n | n | u | n | 21µM
CCOC(=O)c1c(C)[nH]c(C)c1S(=O)(=O)NCC(=O)N1CCN(c2cc(Cl)ccc2C)CC1 | x | x | n | n | u
O=C1C(=O)c2cccc3cccc1c23 | n | n | n | n | n
COC(=O)C1=C(c2ccccc2OCc2ccccc2)C[C@@H]2CC[C@H]1N2C(=O)NCc1ccc(C(C)(C)C)cc1 | n | n | n | n | 21µM
COC(=O)C(NC(C)=O)(Nc1nc2c(C)cc(C)cc2s1)C(F)(F)F (stereo unspecified) | n | n | u | n | u
COC(=O)C1=C(c2ccc(F)cc2OCc2ccccc2)C[C@@H]2CC[C@H]1N2C(=O)NCCCc1ccccc1 | n | n | n | n | 16µM
Cc1cc2c(cc(C(=O)N3CCC(C(=O)NC4CCCC4)CC3)n2Cc2c(F)cccc2Cl)o1 | n | n | n | n | 16µM
CCOc1ccc(CCNC(=O)c2cc3c(-c4cccc(OC)c4)nn(C)c3s2)cc1OCC | x | x | n | n | 18µM
Cc1ccc(NC(=O)c2cc(S(=O)(=O)N3CCOCC3)c(Cl)cc2Cl)cc1 | x | x | n | n | u
CCOC(=O)C1(CCc2ccccc2)CCN(Cc2csc(C(C)=O)c2)CC1 | n | n | u | n | 15µM
CCC1CN2CCc3cc(OC)c(OC)cc3C2CC1CC1NCCc2c1[nH]c1ccc(O)cc21 (stereo unspecified) | u | n | 1.2µM | n | 0.52µM
Cc1sc2ncnc(SCC(=O)Nc3ccc(S(=O)(=O)N4CCOCC4)cc3)c2c1C | n | n | n | n | u
CNc1ccc2nc3ccccc3[n+](C)c2c1 | n | u | 7.3µM | n | 6.5µM
O=C(C(=O)N1CC=C(c2ccccc2)CC1)c1c[nH]c2ccccc12 | u | n | n | n | n
CC(N)C(=O)NC1C2C(=C(O)CC(O)C2O)C(=O)OC1(C)C(Cl)Cl (stereo unspecified) | n | n | 2.1µM | n | 1.6µM
CN(C(=O)CSc1nc2ccc(NC(=O)COc3ccc(Cl)cc3)cc2s1)c1ccccc1 | x | x | n | n | 15µM
CCC(=O)N1N=C(c2c(O)n(C)c(=O)n(C)c2=O)CC1c1ccccc1 (stereo unspecified) | n | n | n | n | u
COC1/C=C/C=C(\C)Cc2cc(O)c(Cl)c(c2)N(C)C(=O)CC(OC(=O)C(C)C)C2(C)OC2C(C)C2CC1(O)NC(=O)O2 (stereo unspecified) | n | n | u | n | 8.2µM
SMILES | Rango complex inh | Rango release inh | A549 tox | Nrf2 ARE act | Nrf2 block
CC(=O)c1c(COC(=O)c2cccnc2)nc2ccccc2[n+]1[O-] | u | n | n | n | x
CCOc1ccc(Nc2c(S(=O)(=O)c3ccc(C)cc3)cnc3ccccc23)cc1 | x | x | n | n | 23µM
COC(=O)C1=C(c2ccc(F)cc2OCc2ccccc2)C[C@@H]2CC[C@H]1N2C(=O)NCc1ccc(F)cc1 | n | n | n | n | u
O=C(Nc1ccc(F)cc1F)c1cccn(Cc2ccccc2)c1=O | n | n | n | n | u
COC(=O)C1=C(c2ccc(F)cc2OCc2ccccc2)C[C@@H]2CC[C@H]1N2C(=O)NC1Cc2ccccc2C1 | n | n | n | n | 16µM
C=C1C(=O)[C@@]23C[C@H]4[C@@H]5[C@@]6(C)CCC[C@@]57[C@@H]2[C@@H](O)[C@@H]1C[C@H]3[C@H]7N4C6 | n | n | 13µM | n | 23µM
CCc1nn2c(=O)cc(N3CCN(C)CC3)nc2s1 | x | x | n | x | n
COc1ccc(-c2nc(NC(=O)Cn3c(=O)oc4ccccc43)sc2C)cc1 | n | n | n | n | 18µM
COC(=O)C1=C(c2ccc(F)cc2OCc2ccccc2)C[C@@H]2CC[C@H]1N2C(=O)NCc1ccc(C)cc1 | n | n | u | n | 15µM
Cc1[nH]c2ccccc2c1P(=S)(c1ccccc1)c1ccccc1 | x | x | n | x | n
O=C(c1ccccc1)c1ccc2nc(N3CCN(c4ccc(F)cc4)CC3)c3nncn3c2c1 | x | x | n | n | u
OCCNc1c2c(nc3ccccc13)CCCC2 | n | n | n | n | n
O=C1C(=O)c2ccccc2-c2ccccc21 | n | n | u | n | 18µM
CCOc1cc(CNCCc2cccc(F)c2)ccc1OC | n | n | n | n | n
Cn1c(=O)oc2cc(S(=O)(=O)CCC(=O)NCCc3ccccc3)ccc21 | n | n | n | n | u
CNc1ccc2oc(C[C@H]3O[C@@]4(CC[C@H]3C)O[C@H]([C@H](C)C(=O)c3ccc[nH]3)[C@H](C)C[C@H]4C)nc2c1C(=O)O | n | n | 3.7µM | n | 1.2µM
O=C1NC(=O)N(Cc2ccccc2)C(=O)/C1=C\C=C\c1ccco1 | u | u | u | u | 26µM
CC(C)(C)n1ncc2c(=O)n(Cc3cccc(Cn4cnc5c(cnn5C(C)(C)C)c4=O)c3F)cnc21 | n | n | u | n | 5.2µM
C[n+]1c2ccccc2nc2ccc(NCCO)cc21 | n | n | 16µM | n | u
COc1cc2[nH]c(=O)n(Cc3ccc(C(=O)N4CCN(c5ccc(Cl)cc5)CC4)cc3)c(=O)c2cc1OC | x | x | n | n | u
C=C1C(=O)OC2C1CCC(C)C1(O)C=CC(=O)C21C (stereo unspecified) | n | n | n | n | n
CCN(CC)CCOC(=O)c1ccc(NC(=O)CCn2c(=O)oc3ccccc32)cc1 | x | x | u | n | n
Cc1cccc(N(CC(=O)NCCSc2ccc(Cl)cc2)S(=O)(=O)c2ccccc2)c1C | x | x | n | n | u
O=P(O)(O)c1ccccc1OCCOCCOCCOCCOc1ccccc1P(=O)(O)O | n | n | n | n | u
O=C(C(=O)N1CCOCC1)c1cn(Cc2c(F)cccc2Cl)c2ccccc12 | n | n | n | n | n
COc1ccc2[nH]c3c(c2c1)CCN1C(=O)C(CC(=O)NCc2cccc(C(F)(F)F)c2)C[C@H](C(=O)N2CCCCC2)[C@@]31C (stereo partly specified) | n | u | n | n | u
CCn1cc(C(=O)NCCc2ccc(OC)c(OC)c2)c(=O)c2cc(S(=O)(=O)N(C)C3CCCCC3)ccc21 | x | x | n | n | u
COc1cc(NC(=O)CCn2c(=O)oc3ccccc32)cc(OC)c1OC | n | n | u | n | n
